Screening results deposited in PubChem by Sanford-Burnham Center for Chemical Genomics.
This is a sample that favours compounds with a hit; in the whole collection about 31% have one here.
PLAP activator: human PLAP activation; activation fold at 20 µM; actives 1.2% (n = 96,000); P05187; AID 696; purified PLAP enzyme, luminescent substrate read-out; active compounds read high; in the data active means activation fold above about 2
CYP2C19 inhib: human CYP2C19 inhibition; CYP2C19 Supersomes, luciferin-H EGE luminescence, 30 min; actives 21% (n = 96,000); inhibition, % at 5 µM;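 active means CYP2C19 inhibition above a set limit at 5 µM in the primary screen, cut at about 50% in these data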;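 further: plate controls were negative control wells for no effect and 2.5 mM tranylcypromine positive control for full effect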
CYP2C9 act: activators of human CYP2C9 | P11712 | recombinant CYP2C9, luciferin-H conversion, luminescence; active compounds read high; factor 1 = untreated enzyme, 0 = blocked | activation factor at 5 µM | actives 1.4% (n = 96,000) | AID 1024;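 active means activation factor of 2 or more for CYP2C9 at a 5 µM dose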;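 further: 0 = sulfaphenazole-blocked wells and 1 = vehicle-only wells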
Target sequence (P11712 whole entry, looked up): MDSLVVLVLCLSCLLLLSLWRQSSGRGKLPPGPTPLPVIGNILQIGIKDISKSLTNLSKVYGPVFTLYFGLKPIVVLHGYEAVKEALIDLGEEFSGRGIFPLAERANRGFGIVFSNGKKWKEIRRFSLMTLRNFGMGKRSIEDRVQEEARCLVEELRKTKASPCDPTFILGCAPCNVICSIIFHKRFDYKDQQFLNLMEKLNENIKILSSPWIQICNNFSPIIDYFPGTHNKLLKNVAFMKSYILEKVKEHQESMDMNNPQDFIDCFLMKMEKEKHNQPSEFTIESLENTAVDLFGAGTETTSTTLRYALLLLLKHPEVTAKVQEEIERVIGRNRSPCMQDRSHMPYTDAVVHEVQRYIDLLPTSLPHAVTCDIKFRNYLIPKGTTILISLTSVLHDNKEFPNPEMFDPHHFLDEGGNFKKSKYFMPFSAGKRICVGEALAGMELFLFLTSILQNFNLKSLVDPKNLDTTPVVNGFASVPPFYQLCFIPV
CYP2C19 activ: increases human CYP2C19 enzyme activity; P33261; recombinant CYP2C19, luciferin-H EGE luminescence; active compounds read high; 0 = fully inhibited enzyme, 1 = untreated enzyme; activation factor at 5 µM; 96,000 tested, under 10 active; AID 1025;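 active means activation factor of at least 2 at 5 µM in the primary screen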;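 further: 0 = wells with 2.5 mM tranylcypromine and 1 = vehicle-only wells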
CYP2C9 inhib: blocks human cytochrome P450 2C9; AID 777; CYP2C9 Supersomes, luciferin-H conversion, luminescence; inhibition, % at 5 µM; actives 20% (n = 96,000); P11712;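 active means blocking of liver enzyme CYP2C9 beyond about 50% at 5 µM, limit read from the data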
Numbers without * were called inactive.

Screening Cn1cc(Cl)c(-c2nc3ccccc3[nH]2)n1 returned PLAP activator 0.9, CYP2C19 inhib 62.3*, CYP2C9 act 0.7, CYP2C19 activ 0.4 and CYP2C9 inhib 31.6.
COc1cccc(-n2nc(-c3ccnn3-c3ccc(F)cc3)c(=O)n(C)c2=O)c1 was read as PLAP activator 1.1, CYP2C19 inhib 66.6*, CYP2C9 act 0.2, CYP2C19 activ 0.3 and CYP2C9 inhib 80.1*.
`COc1cc(OC)c(-c2nn3c(-c4ccco4)nnc3s2)cc1OC` gave PLAP activator 1.4, CYP2C19 inhib 43.6, CYP2C9 act 0.3, CYP2C19 activ 0.6 and CYP2C9 inhib 72.7*.
Cc1nc2c(C(=O)NCc3ccco3)cnn2c(C)c1Cc1ccc(F)cc1Cl was read as PLAP activator 1.1, CYP2C19 inhib 13.7, CYP2C9 act 1, CYP2C19 activ 0.9 and CYP2C9 inhib 3.9.
Screening COc1ccccc1C1CC(c2ccc(F)cc2)Nc2ncnn21 (stereo not drawn) returned PLAP activator 1.1, CYP2C19 inhib 42.0, CYP2C9 act 1.1, CYP2C19 activ 0.6 and CYP2C9 inhib -5.7.
Screening CC(C)OCCCN1CN(S(=O)(=O)c2ccccc2)c2nc3ccccc3nc21 returned PLAP activator 1.7, CYP2C19 inhib 85.2*, CYP2C9 act 0, CYP2C19 activ 0.1 and CYP2C9 inhib 97.5*.
CC(=O)c1c(N2CCN(Cc3ccc4c(c3)OCO4)CC2)nc(=S)n(-c2ccccc2)c1C was read as PLAP activator 1.5, CYP2C19 inhib -7.1, CYP2C9 act 0.8, CYP2C19 activ 1.1 and CYP2C9 inhib 24.2.
Screening CC(=O)N(/N=C1\Sc2ccccc2C1=O)c1ccccc1 returned PLAP activator 0.8, CYP2C19 inhib 50.3*, CYP2C9 act 0.4, CYP2C19 activ 0.5 and CYP2C9 inhib 62.8*.
Screening CCn1c(C(=O)N2CCc3ccccc3C2)cc2oc3ccccc3c21 returned PLAP activator 1.9, CYP2C19 inhib 55.3*, CYP2C9 act 0.5, CYP2C19 activ 0.4 and CYP2C9 inhib 53.1*.
Screening CCSc1nnc(NC(=O)CSc2ncccn2)s1 returned PLAP activator 0.9, CYP2C19 inhib 7.6, CYP2C9 act 1, CYP2C19 activ 0.9 and CYP2C9 inhib -2.3.
For Cc1csc(NC(=O)c2cccs2)n1 the results were PLAP activator 1.1, CYP2C19 inhib 94.5*, CYP2C9 act 0.5, CYP2C19 activ 0.1 and CYP2C9 inhib 53.6*.
For O=C(CSc1nnc(-c2ccccc2O)o1)N1CCc2ccccc2C1 the results were PLAP activator 1.1, CYP2C19 inhib 63.2*, CYP2C9 act 0.7, CYP2C19 activ 0.4 and CYP2C9 inhib 33.2.
For Cc1nn(C(=O)c2ccco2)c(C)c1CN1C(=O)c2ccccc2C1=O the results were PLAP activator 1, CYP2C19 inhib 41.5, CYP2C9 act 0, CYP2C19 activ 0.6 and CYP2C9 inhib 95.6*.
Screening COc1ccccc1-c1cc(-c2ccccc2)nc(SC(C(N)=O)c2ccccc2)c1C#N (stereo not drawn) returned PLAP activator 1.1, CYP2C19 inhib 12.0, CYP2C9 act 0.7, CYP2C19 activ 0.9 and CYP2C9 inhib 30.4.
COCC(=O)Nc1c(C(=O)Nc2ccccc2OC)oc2ccccc12 was read as PLAP activator 1, CYP2C19 inhib 0.0, CYP2C9 act 0.9, CYP2C19 activ 1 and CYP2C9 inhib 11.5.
Screening COc1ccc(/C=N/NC(=O)c2cccc([N+](=O)[O-])c2)cc1OS(=O)(=O)c1ccccc1 returned PLAP activator 0.9, CYP2C19 inhib 24.0, CYP2C9 act 0.9, CYP2C19 activ 0.8 and CYP2C9 inhib 9.6.
`COc1ccc(SCC(=O)c2cc(C)c(OC(=S)N(C)C)c(C)c2)cc1` gave PLAP activator 1.3, CYP2C19 inhib 87.2*, CYP2C9 act 0.6, CYP2C19 activ 0.1 and CYP2C9 inhib 44.9.
For Cc1cc(C)cc(N2C(=O)CC(n3nc(C)cc3C)C2=O)c1 (stereo not drawn) the results were PLAP activator 1.2, CYP2C19 inhib 38.9, CYP2C9 act 0.9, CYP2C19 activ 0.6 and CYP2C9 inhib 11.7.
Screening O=C(NCCCn1ccnc1)C1CC2CCC1C2 (stereo not drawn) returned PLAP activator 1, CYP2C19 inhib 98.0*, CYP2C9 act 0.3, CYP2C19 activ 0 and CYP2C9 inhib 74.2*.
Cc1cc(C(=O)N/N=C/c2cc(Br)ccc2OC(=O)c2ccccc2)n[nH]1 was read as PLAP activator 1.1, CYP2C19 inhib 23.4, CYP2C9 act 0.4, CYP2C19 activ 0.8 and CYP2C9 inhib 60.6*.
Screening CCc1ccccc1NC(=O)CC(O)(C(=O)OC)C(F)(F)F (stereo not drawn) returned PLAP activator 1, CYP2C19 inhib 48.3, CYP2C9 act 0.8, CYP2C19 activ 0.5 and CYP2C9 inhib 23.4.
Cc1cc(=O)oc2cc(OCC3CC(c4ccccc4)=NO3)ccc12 (stereo not drawn) was read as PLAP activator 0.7, CYP2C19 inhib 43.0, CYP2C9 act 0.5, CYP2C19 activ 0.6 and CYP2C9 inhib 51.0*.
`CCN(CC)S(=O)(=O)c1ccc(C(=O)Nc2ccc3c(c2)OCCO3)cc1` gave PLAP activator 0.7, CYP2C19 inhib 15.2, CYP2C9 act 0.8, CYP2C19 activ 0.8 and CYP2C9 inhib 23.7.
For Cn1nccc1C(=O)OCC(=O)Nc1nc(-c2ccccc2)cs1 the results were PLAP activator 0.9, CYP2C19 inhib 38.0, CYP2C9 act 0.7, CYP2C19 activ 0.6 and CYP2C9 inhib 25.2.
CCOC(=O)C1=C(C)N(CCO)C(=O)NC1c1ccccc1 (stereo not drawn) was read as PLAP activator 1.1, CYP2C19 inhib 40.1, CYP2C9 act 0.7, CYP2C19 activ 0.6 and CYP2C9 inhib 26.9.
CCOC(=O)N1CCN(C(=O)c2cccc(OC)c2OC)CC1 was read as PLAP activator 0.9, CYP2C19 inhib 27.9, CYP2C9 act 1.1, CYP2C19 activ 0.7 and CYP2C9 inhib -11.2.
Screening COc1cccc(/C=N/n2c(=S)n(C)c3cc(C)c(C)cc32)c1OC returned PLAP activator 1.1, CYP2C19 inhib 17.1, CYP2C9 act 0.6, CYP2C19 activ 0.8 and CYP2C9 inhib 38.9.
Screening CCCC(=O)N1CCN(c2ccc([N+](=O)[O-])c(NC(C)c3ccccc3)c2)CC1 (stereo not drawn) returned PLAP activator 1.2, CYP2C19 inhib 63.4*, CYP2C9 act 0.3, CYP2C19 activ 0.4 and CYP2C9 inhib 69.5*.
Screening CCOc1ccc(NS(=O)(=O)c2ccc(NC(=S)NC(=O)C(C)C)cc2)cc1 returned PLAP activator 1.1, CYP2C19 inhib 82.0*, CYP2C9 act 0, CYP2C19 activ 0.2 and CYP2C9 inhib 95.1*.
COC(=O)CSc1nc(N)nc(C)c1Br was read as PLAP activator 1, CYP2C19 inhib -4.2, CYP2C9 act 1.1, CYP2C19 activ 1 and CYP2C9 inhib -7.4.
`C/C(=N\Nc1nccnc1Cl)c1ccc([N+](=O)[O-])cc1` gave PLAP activator 1, CYP2C19 inhib 14.2, CYP2C9 act 0.9, CYP2C19 activ 0.9 and CYP2C9 inhib 10.2.
